# Only a selection was taken, and hits are over-represented in it overall.
# HSV augment: HSV replication enhancement; HSV replication augmentation in cells, fold increase; maximum fold increase; actives 0.005% (n = 220,000); AID 1956; in the data active = maximum fold increase above about 1.5; inconclusive = no clear call, values can overlap the other calls; tested in PC3 cells
# ROMK mod: modulators of human ROMK potassium channel | P48048 | Tet-inducible ROMK, thallium flux fluorescence; actives lie on both sides | B-score at 10 µM | actives 2% (n = 130,000);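 active = signal ratio slope over the read window, or its plate-corrected B-score, at least 3 SD from the plate mean, either direction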;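 note: B-score of the F/F0 ratio slope over 7 to 12 s after thallium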
# Target sequence (P48048 whole entry, looked up): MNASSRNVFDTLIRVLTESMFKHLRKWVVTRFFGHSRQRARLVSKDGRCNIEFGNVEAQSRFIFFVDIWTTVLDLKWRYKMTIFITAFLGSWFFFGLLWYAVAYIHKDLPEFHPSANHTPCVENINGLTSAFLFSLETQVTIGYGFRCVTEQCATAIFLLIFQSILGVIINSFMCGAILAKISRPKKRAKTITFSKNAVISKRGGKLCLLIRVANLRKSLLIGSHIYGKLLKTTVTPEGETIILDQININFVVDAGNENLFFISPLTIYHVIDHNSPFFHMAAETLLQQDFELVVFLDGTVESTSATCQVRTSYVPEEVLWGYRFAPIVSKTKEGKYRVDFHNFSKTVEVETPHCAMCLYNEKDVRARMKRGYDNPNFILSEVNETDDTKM
# Ins promoter up: MIN6 insulin promoter up-regulation. MIN6 insulin promoter-GFP reporter, high-content imaging; hits give high values. z-score at 5 µM. actives 0.3% (n = 190,000);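 active = z-score above 3 at 5 µM with at least 500 cells counted in the well; inconclusive = wells under 500 cells, flagged as cytotoxic or low count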
# Tb hexokinase: blocks Trypanosoma brucei hexokinase 1 activity. recombinant TbHK1, G6PDH-coupled NADH A340. inhibition, % at 10 µM. actives 0.11% (n = 220,000);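 active = inhibition of 50% or more in the single-dose primary screen; inactive = inhibition below 50%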
# INS promoter inh: TRM-6 insulin promoter activity inhibition | TRM-6 cells (human fetal islet line), insulin promoter-eGFP reporter, imaging; reporter expression induced with tamoxifen | inhibition, % at 2 µM | actives 0.9% (n = 130,000);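 active = inhibition above the mean plus 3 SD, with well images judged a real hit on visual review, cut at about 60% in these data, passing the limit was not always enough; inconclusive = inhibition over the cutoff but images rejected on review; inactive = inhibition not above the cutoff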
# ROMK retest: confirmation of human ROMK potassium channel modulators | actives 54% (n = 3,000) | normalized thallium flux (F/F0 slope) at 10 µM | shares compounds with ROMK mod | ROMK thallium flux, fluorescence ratio; hits give low values;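 active = Flux at 10 µM at least 3 SD below or above vehicle control mean in one or both replicates; inconclusive = no clear call, values can overlap the other calls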
# Starred values were filed as active, the others as inactive; i = inactive; ? = inconclusive; . = no result given.
SMILES,HSV augment,ROMK mod,Ins promoter up,Tb hexokinase,INS promoter inh,ROMK retest
Cn1c[n+](C)cc1C(O)c1ccccc1 (stereo not drawn),i,0.543,0.82,6.0,15.8,.
CN1C2CCC1/C(=C/c1ccccn1)C(=O)/C2=C\c1ccccn1,i,-3.78*,?,-18.5,i,0.0431*
CCCCCc1nc2c(c(=O)c3ccccc3n2C)c(=O)n1C1CCCCCC1,i,.,-2.34,8.3,.,0.0529*
O=Cc1c(C(=O)O)n(Cc2ccc(Cl)cc2)c2ccccc12,?,.,1.87,-9.1,-59.3,0.0525*
O=c1[nH]c(=O)n(CC2CCCO2)c(O)c1/C=C1\C=Nc2ccccc21 (stereo not drawn),i,0.0808,-0.5,5.3,23.5,0.0585*
CCN(CC)c1ccc(CNCCc2ccc(F)cc2)cc1,i,-2.78*,-0.71,7.5,.,0.0542*
CCOc1ccc(-c2c(C)n(-c3ccc(OCC)cc3)c3[n+]2CCCCC3)cc1,i,.,?,7.3,.,0.0426*
Cc1ccccc1-n1c(/C=C/c2ccccn2)nc2ccccc2c1=O,i,.,-0.54,-36.9,.,.
CCc1ccc(CNCCc2ccc(F)cc2)cc1,i,-2.34,-0.06,8.0,0.0,.
CCC(C)C12CN3CCN(CC(C)(C3)C1O)C2 (stereo not drawn),i,-0.00201,.,-9.1,5.0,.
N=C1c2ccccc2CN1CC(=O)c1ccccc1,i,.,0.39,3.2,.,.
